The nature of test [1]: compounds binding Alexa647 anti-His antibody – biochemical, small-molecule microarray, 635 nm fluorescence, artefact control for SMM control protein annotation, primary screen (AID 1128).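 Further: score merges feature fluorescence with signal-to-noise for each printed compound spot.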 The settings on record: higher = more signal.
The test system of test [2] is Human papillomavirus type 1a E7 protein (residues 1-88). Kind of test: HPV1a E7 small-molecule binders, primary screen, biochemical, small-molecule microarray, residues 1-88, 635 nm (AID 1129). The following applies: small-molecule microarray binding, fluorescence 635 nm; higher = more signal.
For test [3], the target named is Focal adhesion kinase 1 (Homo sapiens) (UniProt Q05397). The test is described as follows: PTK2 protein binding on printed compound slides – biochemical, small-molecule microarray, 635/667 nm fluorescence, BSA, DTT, primary screen (AID 1130).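 Further: composite of spot emission at 667 nm and signal to noise over triplicate slides.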 The settings on record: 635 nm fluorescence, higher = more signal.
Test [4] has as its system Fibrinogen (Alexa647-labelled). Kind of test: Alexa647-fibrinogen binding to printed small molecules – biochemical, small-molecule microarray, 635/667 nm fluorescence, artefact control for SMM control-protein annotation, profiling panel (AID 1131).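 Further: z-score merges 667 nm fluorescence with per-spot signal-to-noise over triplicate slides.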 The following applies: fibrinogen-A647 binding fluorescence, higher = more signal.
Test [5] concerns the target Follistatin (Homo sapiens) (UniProt P19883). Kind of test: FST protein binding to printed compounds – biochemical, small-molecule microarray, 635/667 nm fluorescence, primary screen (AID 1132). The settings on record: 635 nm fluorescence, higher = more signal.
Test [6] addresses Fibroblast growth factor 2 (Homo sapiens) (UniProt P09038). The test is described as follows: basic fibroblast growth factor binding to printed compounds – biochemical, small-molecule microarray, 635/667 nm fluorescence, primary screen (AID 1133). The following applies: FGF2, fluorescence 635/667, higher = more signal.
The nature of test [7]: JC-1 mitochondrial potential readout, lung cancer cells – cell-based, A549, JC-1 fluorescence, basal, 24 h, 100 nL, profiling panel (AID 1138).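 Further: A549 lung adenocarcinoma cells under basal conditions with no added stimulus; test concentration not given here.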 The settings on record: higher = more signal.
The next test relates to Lefty1. The test is described as follows: Lefty1 protein binding to printed compounds – biochemical, small-molecule microarray, 635/667 nm fluorescence, primary screen (AID 1139). The settings on record: fluorescence 635/667, higher = more signal.
Test [8] relates to wheat germ agglutinin (Triticum aestivum), Alexa647-labelled. The test is described as follows: Alexa647-WGA lectin binding to printed small molecules – biochemical, small-molecule microarray, 635/667 nm fluorescence, artefact control for SMM control-protein annotation, profiling panel (AID 1140).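 Further: score merges 667 nm feature emission with signal to noise over triplicate slides.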 The following applies: WGA-A647 binding, 635 nm fluorescence, higher = more signal.

Test [9] has as its target Luciferin 4-monooxygenase (Photinus pyralis) (UniProt P08659). Kind of test: inhibition of purified Photinus pyralis luciferase – biochemical, luminescence, purified enzyme, 2006 set, primary screen (AID 1141).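 Further: cell-free assay with purified firefly luciferase at 100 ng per well in PBS; test concentration not given here.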 The following applies: purified firefly luciferase, SteadyGlo luminescence, 30 min; higher = more signal, called active from +8 up or from −8 down.
Test [10] concerns Wnt5a (protein binding on small-molecule microarray). The test is described as follows: small molecules binding Wnt5a protein – biophysical, small-molecule microarray, 635/667 nm fluorescence, primary screen (AID 1142).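 Further: fluorescence read at 667 nm with signal to noise per printed feature.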 The following applies: 635 nm fluorescence, higher = more signal.
The nature of test [11]: ATP-based viability of Huh7 replicon cells – cell-based, CellTiter-Glo luminescence, basal, 48 h, cytotoxicity control for HCV replication inhibitor project, primary screen (AID 1143).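 Further: Huh7 hepatoma cells carrying a hepatitis C replication reporter with no stimulus; test concentration not given here.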 The following applies: higher = more signal, called active from +8 up or from −8 down. In general terms: In antiviral work, replicon cells carry a viral genome segment that copies itself.
A short description of test [12]: Pseudomonas biofilm growth suppression – PAO1 strain, BacTiter-Glo luminescence, LB-PBS, primary screen (AID 1144). The following applies: P. aeruginosa PAO1 biofilm, 12 h, higher = more signal.
A short description of test [13]: basal CRE-LacZ reporter activity in PC12 – cell-based, unstimulated, primary screen (AID 1145). The settings on record: no forskolin, luminescence, 4.5 h, higher = more signal, called active from +8 up or from −8 down.
Test [14] is described as follows: forskolin-driven CRE-LacZ activity in PC12 – cell-based, CRE-LacZ reporter, forskolin-stimulated, primary screen (AID 1146).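 Further: PC12 cells with 6xCRE LacZ reporter stimulated by forskolin 10 µM; beta-galactosidase reporter signal reflecting CREB driven transcription.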 The settings on record: luminescence, 4.5 h, higher = more signal, called active from +8 up or from −8 down.
The target of test [15] is Streptavidin (Streptomyces avidinii) (UniProt P22629). Kind of test: compounds binding control protein streptavidin – biophysical, small-molecule microarray, 635/667 nm fluorescence, artefact control for SMM compound annotation, primary screen (AID 1147).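 Further: signal reflects streptavidin binding to arrayed compounds as a control protein.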 The settings on record: higher = more signal.
The nature of test [16]: probe aInhba binding on compound microarray – biochemical, small-molecule microarray, 635/667 nm fluorescence, primary screen (AID 1148).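 Further: score merges 667nm spot fluorescence with signal-to-noise for antibody binding to printed compounds.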 The settings on record: higher = more signal.
Test [17] concerns the target Torsin-1A (Homo sapiens) (UniProt O14656). Kind of test: TOR1A wild-type binding on microarray – cell lysate, small-molecule microarray, lysate, 635/667 nm, primary screen (AID 1149). The settings on record: COS7 hTOR1A-WT lysate, 635 nm fluorescence, higher = more signal.
Test [18] shares this target. Kind of test: torsin A mutant lysate binding on microarrays – cell lysate, small-molecule microarray, COS7 lysate, 635/667 nm fluorescence, primary screen (AID 1150).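 Further: score pools 667 nm emission and signal to noise measuring lysate protein binding.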 The settings on record: COS7 hTOR1A mutant lysate, 635 nm fluorescence, higher = more signal.
Test [19] concerns Sonic hedgehog protein (Shh). Kind of test: Sonic hedgehog microarray binding compounds – biochemical, small-molecule microarray, 635/667 nm fluorescence, primary screen (AID 1151).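 Further: Shh protein binding to compounds spotted on small-molecule microarray slides; score combines spot fluorescence intensity with signal-to-noise across triplicate slides.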 The following applies: 635 nm fluorescence, higher = more signal.

The source made the active and inactive calls. Unless noted, how the calls were made is not given here.

Torsin-1A (Homo sapiens), sequence (O14656 whole entry, looked up): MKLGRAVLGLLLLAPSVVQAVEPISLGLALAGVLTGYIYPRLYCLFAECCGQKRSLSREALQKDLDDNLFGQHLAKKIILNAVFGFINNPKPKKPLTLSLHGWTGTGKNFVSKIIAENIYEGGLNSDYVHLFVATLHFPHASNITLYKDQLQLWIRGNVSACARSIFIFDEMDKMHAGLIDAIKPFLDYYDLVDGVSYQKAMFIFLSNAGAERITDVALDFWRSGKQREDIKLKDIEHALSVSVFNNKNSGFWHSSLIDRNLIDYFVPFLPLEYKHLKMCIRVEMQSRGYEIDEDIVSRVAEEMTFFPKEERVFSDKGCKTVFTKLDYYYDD
Focal adhesion kinase 1 (Homo sapiens), sequence (Q05397 whole entry, looked up): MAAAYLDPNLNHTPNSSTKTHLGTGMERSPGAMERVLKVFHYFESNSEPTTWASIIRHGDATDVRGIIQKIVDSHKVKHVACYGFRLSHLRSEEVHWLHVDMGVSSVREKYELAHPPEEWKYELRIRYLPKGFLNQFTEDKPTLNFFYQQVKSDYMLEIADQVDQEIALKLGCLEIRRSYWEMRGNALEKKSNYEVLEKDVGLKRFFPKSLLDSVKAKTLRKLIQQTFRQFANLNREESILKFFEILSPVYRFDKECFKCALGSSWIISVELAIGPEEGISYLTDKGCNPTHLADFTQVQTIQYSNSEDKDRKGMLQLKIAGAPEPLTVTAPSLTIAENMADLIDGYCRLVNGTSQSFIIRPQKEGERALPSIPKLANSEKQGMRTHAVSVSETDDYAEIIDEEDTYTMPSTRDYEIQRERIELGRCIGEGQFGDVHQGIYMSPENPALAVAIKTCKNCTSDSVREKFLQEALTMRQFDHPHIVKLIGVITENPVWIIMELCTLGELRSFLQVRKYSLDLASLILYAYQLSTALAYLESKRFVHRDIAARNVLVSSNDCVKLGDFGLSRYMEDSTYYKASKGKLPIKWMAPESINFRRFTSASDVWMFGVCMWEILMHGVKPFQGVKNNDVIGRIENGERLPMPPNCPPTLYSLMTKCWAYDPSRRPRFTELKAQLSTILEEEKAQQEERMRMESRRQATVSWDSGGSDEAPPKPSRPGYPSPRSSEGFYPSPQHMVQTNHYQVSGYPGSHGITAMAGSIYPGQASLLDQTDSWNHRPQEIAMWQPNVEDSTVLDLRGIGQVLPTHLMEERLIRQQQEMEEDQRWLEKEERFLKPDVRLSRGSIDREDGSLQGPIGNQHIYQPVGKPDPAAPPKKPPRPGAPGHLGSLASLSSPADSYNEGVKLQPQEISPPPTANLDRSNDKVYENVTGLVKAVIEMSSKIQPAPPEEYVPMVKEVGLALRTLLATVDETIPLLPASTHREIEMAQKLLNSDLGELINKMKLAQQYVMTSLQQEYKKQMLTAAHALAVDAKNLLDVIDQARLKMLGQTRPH
Streptavidin (Streptomyces avidinii), sequence (P22629 whole entry, looked up): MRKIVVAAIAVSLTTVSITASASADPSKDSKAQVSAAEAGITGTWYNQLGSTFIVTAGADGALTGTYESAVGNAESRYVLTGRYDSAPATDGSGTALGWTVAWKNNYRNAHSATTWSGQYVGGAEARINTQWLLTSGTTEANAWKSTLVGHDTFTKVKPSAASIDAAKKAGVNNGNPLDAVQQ
Fibroblast growth factor 2 (Homo sapiens), sequence (P09038 whole entry, looked up): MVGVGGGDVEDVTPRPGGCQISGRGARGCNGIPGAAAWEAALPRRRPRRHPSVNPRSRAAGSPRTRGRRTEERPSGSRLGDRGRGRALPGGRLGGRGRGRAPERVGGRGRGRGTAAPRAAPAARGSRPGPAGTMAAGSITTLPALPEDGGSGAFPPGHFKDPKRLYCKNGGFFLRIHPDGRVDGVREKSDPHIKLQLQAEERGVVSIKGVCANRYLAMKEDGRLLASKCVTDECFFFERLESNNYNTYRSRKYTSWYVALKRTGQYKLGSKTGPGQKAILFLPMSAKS
Luciferin 4-monooxygenase (Photinus pyralis), sequence (P08659 whole entry, looked up): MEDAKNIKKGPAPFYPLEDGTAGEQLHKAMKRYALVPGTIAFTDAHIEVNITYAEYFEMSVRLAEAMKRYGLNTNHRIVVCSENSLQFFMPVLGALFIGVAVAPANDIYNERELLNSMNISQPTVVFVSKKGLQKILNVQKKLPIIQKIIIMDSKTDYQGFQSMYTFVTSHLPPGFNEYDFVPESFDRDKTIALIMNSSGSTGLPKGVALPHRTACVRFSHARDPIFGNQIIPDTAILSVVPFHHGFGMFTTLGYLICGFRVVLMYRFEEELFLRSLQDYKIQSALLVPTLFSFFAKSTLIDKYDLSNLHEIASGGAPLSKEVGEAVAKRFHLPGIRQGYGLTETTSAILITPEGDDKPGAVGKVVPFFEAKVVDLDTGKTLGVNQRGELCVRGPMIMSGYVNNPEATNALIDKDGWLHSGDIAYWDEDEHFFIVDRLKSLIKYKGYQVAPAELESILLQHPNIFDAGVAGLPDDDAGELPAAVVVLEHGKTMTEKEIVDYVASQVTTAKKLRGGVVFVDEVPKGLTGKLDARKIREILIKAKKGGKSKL
Follistatin (Homo sapiens), sequence (P19883 whole entry, looked up): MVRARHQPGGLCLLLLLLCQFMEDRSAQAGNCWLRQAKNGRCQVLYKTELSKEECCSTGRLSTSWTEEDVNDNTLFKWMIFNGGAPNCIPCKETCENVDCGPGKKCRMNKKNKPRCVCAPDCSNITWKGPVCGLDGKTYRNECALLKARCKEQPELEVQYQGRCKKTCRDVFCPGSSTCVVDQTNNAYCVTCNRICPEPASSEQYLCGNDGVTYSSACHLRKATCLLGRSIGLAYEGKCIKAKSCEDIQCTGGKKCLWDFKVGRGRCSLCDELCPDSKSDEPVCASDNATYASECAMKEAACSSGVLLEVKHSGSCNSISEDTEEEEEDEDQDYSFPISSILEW

On to `C=C(COC)/C(=C/C[C@@H](OC(=O)c1ccncc1)c1ccc(OCCO)cc1)c1cnc2ccccc2c1`, for which the composite z-score worked out at 0.866 in test [1]; 1.13 in test [2]; 0.0089 in test [3]; 0.94 in test [4]; 1.46 in test [5]; 1.74 in [6]. The composite z-score with Lefty1 worked out at 1.49; in test [8] it was 0.798; in test [10], 0.884; in test [15], 2.13; in [16], 0.0419; in the test with Torsin-1A (Homo sapiens) [17], 0.77. Also, the composite z-score in the test with Torsin-1A (Homo sapiens) [18] stood at 0.327; in test [19] it was 2.09. Further, the z-score in [7] was 0.703; in [9], -2.4 (inactive); in [11], -3.25 (inactive); in [12], -1.28 (inactive); in test [13], 7.95 (inactive); in test [14], 0.34 (inactive).

As to `CC(C)(C)OC(=O)CC[C@]1(C(=O)N2CCOCC2)N=C(c2ccc(OCCCO)cc2)O[C@H]1c1ccccc1`, the composite z-score is 1.9 in test [1]; 0.645 in test [2]; 0.407 in test [3]; 0.886 in [4]; 0.825 in test [5]; 0.858 in [6]. The composite z-score is 0.398 in the test on Lefty1; 0.298 in test [8]; 0.959 in test [10]; 2.02 in [15]; -0.152 in [16]; -0.0284 in the test with Torsin-1A (Homo sapiens) [17]. Also, the composite z-score with Torsin-1A (Homo sapiens) [18] was 0.618; in [19] it was -0.733. Besides, the z-score in test [7] is 2.23; in test [9], -1.99 (inactive); in test [11], -1.37 (inactive); in [12], 0.838 (inactive); in [13], -0.114 (inactive); in [14] it was 1.06 (inactive).

With `CC(C)C(O)C1C=CC2C(=O)N(C)C(=O)C2N1N(c1ccccc1)c1ccccc1` (stereo not given), the composite z-score was 0.545 in test [1]; -0.735 in test [2]; 0.523 in test [3]; 0.597 in test [4]; -0.0394 in [5]; -0.926 in test [6]. Moreover, the composite z-score in the test with Lefty1 is -0.852; in test [8] it was 0.357; in [10] it was -0.18; in test [15] it was 0.0226; in [16], -0.0332; in the test with Torsin-1A (Homo sapiens) [17], -0.141. Also, the composite z-score in the test with Torsin-1A (Homo sapiens) [18] is 0.369; in [19], -1.28. Also, the z-score in test [7] is 0.953; in [9], 0.734 (inactive); in test [11] it was 0.909 (inactive); in test [12] it was 0.633 (inactive); in test [13] it was 0.0535 (inactive); in [14], -0.136 (inactive).

As for `NCCCCCCNC(=O)[C@H]1C[C@H]2C(=O)N[C@@H](Cc3ccccc3)C(=O)N2[C@H]1c1ccc(O)cc1`, the composite z-score in [1] stood at 2.04; in test [2], 0.692; in test [3], 0.937; in [4], 0.999; in test [5] it was 1.32; in test [6], 0.619. For the same compound, the composite z-score with Lefty1 was determined as 0.795; in [8] it was 1.1; in test [10], 0.21; in test [15], 1.38; in [16], 0.103; in the test with Torsin-1A (Homo sapiens) [17], 2.14. The composite z-score with Torsin-1A (Homo sapiens) [18] is 0.394; in test [19], 1.07. In addition, the z-score in [7] was -0.267; in [9], 0.166 (inactive); in [11], 0.277 (inactive); in test [12], -0.652 (inactive); in [13], -1.48 (inactive); in [14] it was -1.24 (inactive).

For `CCCCN1CC=CC23O[C@@H]4/C=C\CCC(C)OC(=O)C4[C@H]2C(=O)N(CCCCCCO)[C@@H]3C1=O` (stereo not given in full), the composite z-score was 0.539 in test [1]; 0.0554 in test [2]; -0.266 in test [3]; -1.22 in test [4]; -0.454 in test [5]; -0.668 in test [6]. The composite z-score in the test on Lefty1 was -0.74; in [8], -0.465; in test [10], 0.0569; in test [15], -0.519; in test [16] it was -0.239; in the test with Torsin-1A (Homo sapiens) [17], 1.08. For the same compound, the composite z-score was 2.16 in the test with Torsin-1A (Homo sapiens) [18] and -0.57 in [19]. Moreover, the z-score in [7] is 0.376; in test [9] it was -0.393 (inactive); in test [11] it was 0.745 (inactive); in [12], -0.72 (inactive); in test [13], 0.61 (inactive); in test [14], -0.0292 (inactive).

These data come from PubChem BioAssay.
